FEN1 inh-1 – blocks human flap endonuclease 1; P39748; Recombinant FEN1 flap cleavage, fluorescence, 15 min; Potency, µM (top dose mostly 114 µM), for inactives: top-dose activity change, negative = inhibition, hits mostly inhibitors; 0.35% of 390,000 active; AID 588795; note: potency is the fitted concentration of half-maximal effect; % is set by controls: 0 for no effect and ±100 for the full control effect; nearly all actives have a fitted effect of over 65% in size
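Enzyme 10 nM, 15 min RT preincubation with compound; start with substrate 50 nM final; reads at 0 and 15 min; qHTS titration, four-parameter Hill fit.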
APE1 inh – blocks human APE1 abasic DNA cleavage; AID 2517; 0.35% of 350,000 active; recombinant APE1, TAMRA/BHQ-2 abasic DNA cleavage fluorescence; Potency, µM (top dose mostly 65.8 µM), without a hit: at the top dose activity change, negative = inhibition, usual class: inhibitors; P27695;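 note: potency is the fitted concentration of half-maximal effect; plate controls were vehicle for no effect and reference inhibitor for full effect; nearly all actives have a fitted effect of over 55% in size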
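Endonuclease cleavage of a quenched abasic-site DNA duplex (50 nM) by APE1 (0.75 nM) was tracked by TAMRA dequenching. Compounds were preincubated with enzyme 15 min at room temperature; data normalized to buffer-only and DMSO wells plus NSC13755 control.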
PI5P4K alpha inh – blocks human PI5P4K alpha kinase activity; PI5P4Kalpha enzyme, ADP-Glo luminescence, 60 min; active compounds read low; 1.2% of 330,000 active; max response, %; P48426; active = max response of -50% or lower; inconclusive = between -30% and -50%; inactive = -30% or higher; note: value at the top dose of about 77 µM; % is set by controls: 0 for no effect and ±100 for the full control effect
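Compounds were pin-transferred onto PI5P4Kalpha and substrate in HEPES pH 7.4 buffer with EGTA, CHAPS and 5% DMSO. ATP (5 microM final) started the reaction, which ran 60 minutes at room temperature before ADP-Glo detection.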
WRN helicase inh-1 – blocks human WRN helicase. WRN helicase unwinding, fluorescent forked duplex, kinetic. Potency, µM (doses to about 114 µM), for the others: top-dose activity change, negative = inhibition, usual class: inhibitors. 0.46% of 360,000 active. AID 651768; note: potency is the fitted concentration of half-maximal effect; % is set by controls: 0 for no effect and ±100 for the full control effect; nearly all actives have a fitted effect of over 55% in size
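Kinetic red-fluorescence monitoring (525/598 nm) tracks WRN helicase activity after 100 nM fluorophore-quencher forked duplex and 2 mM ATP are added to 20 nM enzyme pretreated 15 min at room temperature with compound.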
RECQ1 inh-1 – blocks DNA unwinding by human RECQ1. RECQ1 DNA unwinding, red fluorescence kinetic read. Potency, µM (series often up to 57.3 µM), for the others: at the highest dose activity, negative = inhibition, most hits filed as inhibitors. 0.54% of 240,000 active;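 note: potency is the fitted concentration of half-maximal effect; plate controls were vehicle for no effect and no enzyme for full effect; nearly all actives have a fitted effect of over 30% in size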
Target sequence (P46063 whole entry, looked up): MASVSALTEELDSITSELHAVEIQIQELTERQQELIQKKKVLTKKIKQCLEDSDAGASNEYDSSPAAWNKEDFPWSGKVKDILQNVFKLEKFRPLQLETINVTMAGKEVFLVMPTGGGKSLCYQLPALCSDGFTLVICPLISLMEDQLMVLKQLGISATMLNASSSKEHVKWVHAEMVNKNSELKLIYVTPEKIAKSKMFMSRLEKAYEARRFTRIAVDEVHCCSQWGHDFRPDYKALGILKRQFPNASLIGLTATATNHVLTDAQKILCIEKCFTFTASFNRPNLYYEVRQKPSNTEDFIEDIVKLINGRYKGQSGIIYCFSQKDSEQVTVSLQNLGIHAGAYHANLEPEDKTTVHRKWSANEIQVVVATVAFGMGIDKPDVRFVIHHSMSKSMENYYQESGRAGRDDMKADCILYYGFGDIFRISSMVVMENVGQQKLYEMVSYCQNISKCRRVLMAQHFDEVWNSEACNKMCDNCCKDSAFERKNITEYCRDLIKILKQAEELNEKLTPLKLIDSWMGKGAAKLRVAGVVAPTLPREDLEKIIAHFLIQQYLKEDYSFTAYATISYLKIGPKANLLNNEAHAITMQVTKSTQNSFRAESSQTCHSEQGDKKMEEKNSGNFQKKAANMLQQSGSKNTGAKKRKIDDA
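RECQ1T1 50 nM; forked duplex (20 bp + 30-nt ss tails) 200 nM, ATP 2 mM final; pH 8.0, 2 mM MgCl2, 2.5 ug/ml poly(dI-dC); 15 min compound preincubation; discontinuous kinetic read over 2 h at RT.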
BLM helicase inh-1 – Bloom syndrome helicase (human) inhibition | P54132 | recombinant BLM DNA unwinding, fluorescence dequenching | Potency, µM (titrated, usually from 56.1 µM), for inactives: at the highest dose activity change, negative = inhibition, hits mostly inhibitors | 0.2% of 350,000 active | AID 2528;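 note: potency is the fitted concentration of half-maximal effect; plate controls were vehicle for no effect and no enzyme for full effect; nearly all actives have a fitted effect of over 35% in size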
RECQ1 conf – confirmation of human RECQ1 helicase inhibitors; RECQ1 helicase DNA unwinding, fluorescence; shares compounds with RECQ1 inh-1; 28% of 610 active; Potency, µM (highest dose often 229 µM), for inactives: top-dose activity change, negative = inhibition, hits mostly inhibitors; note: potency is the fitted concentration of half-maximal effect; % is set by controls: 0 for no effect and ±100 for the full control effect; nearly all actives have a fitted effect of over 45% in size
ADP FP counter – counter-screen for RECQ1 inhibitors: ADP displacement | shares compounds with RECQ1 inh-1 | ADP fluorescence polarization displacement counterscreen | Potency, µM (doses to about 228 µM), without a hit: at the top dose activity change, negative = inhibition, usual class: inhibitors | 27% of 530 active | AID 2711; note: potency is the fitted concentration of half-maximal effect; % is set by controls: 0 for no effect and ±100 for the full control effect; nearly all actives have a fitted effect of over 45% in size
RECQ1 inh-2 – RECQ1 helicase inhibition confirmed, round 2. shares compounds with RECQ1 inh-1. recombinant RECQ1 DNA unwinding, red fluorescence. Potency, µM (doses to about 119 µM), without a hit: at the top dose activity, negative = inhibition, usual class: inhibitors. 15% of 1,100 active. AID 504841; note: potency is the fitted concentration of half-maximal effect; % is set by controls: 0 for no effect and ±100 for the full control effect; nearly all actives have a fitted effect of over 50% in size
FEN1 inh-2 – confirmation of human FEN1 inhibitors. shares compounds with FEN1 inh-1. FEN1 flap cleavage, TAMRA/BHQ2 fluorogenic DNA substrate. Potency, µM, actives largely listed as inhibitors. 79% of 880 active. AID 720498; note: potency is the fitted concentration of half-maximal effect; nearly all actives have a fitted effect of over 60% in size
WRN helicase inh-2 – confirmation of human WRN helicase inhibitors. shares compounds with WRN helicase inh-1. WRN helicase DNA unwinding, fluorescence kinetic. Potency, µM (series often up to 57.1 µM), for inactives: top-dose activity, negative = inhibition, usual class: inhibitors. 63% of 610 active. AID 720497; note: potency is the fitted concentration of half-maximal effect; nearly all actives have a fitted effect of over 65% in size
TO displacement – DNA binding via thiazole orange displacement | shares compounds with WRN helicase inh-1 | thiazole orange DNA binding displacement, fluorescence | Potency, µM (top dose mostly 57.1 µM), for inactives: at the highest dose activity change, negative = inhibition, hits mostly inhibitors | 10% of 610 active | AID 720499;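 note: drop in dye fluorescence marks compound binding to DNA; potency is the fitted concentration of half-maximal effect; % is set by controls: 0 for no effect and ±100 for the full control effect; nearly all actives have a fitted effect of over 60% in size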
BLM helicase inh-2 – blocks human BLM helicase in WRN counterscreen; shares compounds with WRN helicase inh-1; Recombinant BLM helicase DNA unwinding, red fluorescence; Potency, µM (doses to about 57.1 µM), inactives show at the top dose activity change, negative = inhibition, hits mostly inhibitors; 60% of 610 active; AID 720503; note: potency is the fitted concentration of half-maximal effect; nearly all actives have a fitted effect of over 60% in size
ADP-Glo counter – ADP-Glo luciferase interference, PI5P4K counter-screen. shares compounds with PI5P4K alpha inh. ADP-Glo detection counter-screen, luciferase luminescence, no enzyme. Potency, µM (titrated, usually from 76.9 µM), for the others: top-dose activity change, negative = inhibition, usual class: inhibitors. 1,100 tested, under 10 active. AID 743285
The depositor's hits bear a star; i = inactive; u = inconclusive; x = no result given; [ ] = remark or other dose. Sampled rows, rich in hits. Any-hit rate of the full collection: about 1.5%. Unless noted, calls come from the whole dose curve; as a rule, active = well fitted curve in the direction sought with a large enough effect; inconclusive = small, poorly fitted or top-dose-only effect, or another doubt; inactive = no such curve, though single readings can be large; an effect the other way counts as inactive or inconclusive.

SMILES | FEN1 inh-1 | APE1 inh | PI5P4K alpha inh | WRN helicase inh-1 | RECQ1 inh-1 | BLM helicase inh-1 | RECQ1 inh-2 | WRN helicase inh-2 | TO displacement | BLM helicase inh-2 | ADP-Glo counter | others
O=C(CSc1nc2ccsc2c(=O)n1CC1CCC(C(=O)O)CC1)c1ccc(Cl)cc1 (configuration not stated) | u | u | 11 | u | u | -16% | 20µM* | 24µM* | 10% | 15µM* | x
Cc1c2cnn(CC(=O)Nc3c(F)c(F)cc(F)c3F)c(=O)c2c(C)n1Cc1ccccc1F | 79µM* | u | -56* | u | 25µM* | u | u | 19µM* | 27% | 3.8µM* | 4%
CCn1c(CSc2n[nH]c(N)n2)nc2cc(C(=O)O)ccc21 | -32% | u | -11 | 89µM* | 32µM* | -9% | 56µM* | 24µM* | 2% | 24µM* | x
Cc1ccc(C(CCN(Cc2ccccc2)C(=O)c2ccco2)c2ccco2)cc1 (configuration not stated) | -4% | -12% | -58* | u | 20µM* | u | u | x | x | x | -2% | RECQ1 conf=50µM*;ADP FP counter=24%[91.9 µM]
Nc1nc(Nc2ccc(Cl)cc2)nc(NCc2ccco2)c1[N+](=O)[O-] | -2% | 16% | -54* | u | 16µM* | u | 79µM* | x | x | x | -2% | RECQ1 conf=32µM*;ADP FP counter=10%[91.9 µM]
COc1cc(-c2cnc3c(NC(C)=O)cc(-c4ccc(N5CCN(C)CC5)cc4)cn23)cc(OC)c1OC | x | x | -20 | -5% | x | x | x | x | x | x | x
Cc1ccc(S(=O)(=O)N(CC(O)Cn2c3ccccc3c3ccccc32)c2cccc(C(N)=O)c2)cc1 (configuration not stated) | -27% | x | x | x | x | -17% | x | x | x | x | x
Cc1nnc(NC(=O)c2sc3nc(-c4cccs4)cc(C(F)(F)F)c3c2N)s1 | u | -9% | -14 | -34%[57.1 µM] | u | -13% | x | x | x | x | x | FEN1 inh-2=u
CCc1nnc(NC(=O)c2cc(-c3ccco3)nc3ccccc23)s1 | u | u | -78* | 35µM* | u | -20% | u | u | 24µM* | 1.9µM* | -6%
COC(=O)[C@@H]1CCCN1S(=O)(=O)Cc1ccccc1 | -3% | x | x | x | x | x | x | x | x | x | x
CCOc1ccc(-c2oc3cc(Cl)ccc3c(=O)c2O)cc1OC | 3% | x | x | x | x | -3% | x | x | x | x | x
Cc1ccc(C2=NC(=O)/C(=C/c3cc(O)c(O)c(Br)c3)S2)cc1 | 11µM* | 2µM* | -82* | 7.9µM* | 3.5µM* | 3.5µM* | 6.3µM* | 1.7µM* | 6.8µM* | 0.76µM* | x | RECQ1 conf=22µM*
COc1cccc2c1C(=O)c1c(O)c3c(c(O)c1C2=O)CC(O)(C(C)=O)CC3OC1CC(O)C(O)C(C)O1 (configuration not stated) | 28µM* | x | -12 | 3µM* | x | x | x | 22µM* | 297% | 22µM* | x | FEN1 inh-2=85*
O=C(Nc1ccc(NC(=O)c2cccs2)cc1)c1ccc(Br)o1 | -4% | u | 2 | u | u | -18% | u | u | -9% | 9.6µM* | x
COc1ccc(-c2[nH]ncc2C(=O)NCc2cccc(Cl)c2)cc1 | -1% | x | x | x | x | -2% | x | x | x | x | x
CCC(C)NC(=O)NC(=O)CSc1nnc(-c2ccccc2F)n1C1CC1 (configuration not stated) | -4% | -10% | 5 | 2% | x | -1% | x | x | x | x | x
CC(=O)N1CCN(S(=O)(=O)c2cccc(C(=O)Nc3ccc(F)c(F)c3)c2)CC1 | -16% | 8% | -19 | -8% | x | -3% | x | x | x | x | -1%
c1ccc(-c2cc3nc(NCC4CC4)nc(NCC4CCCCC4)c3s2)cc1 | x | x | x | 2% | x | x | x | x | x | x | 5%
c1ccc(Cc2nnc3sc(-c4ccco4)nn23)cc1 | u | -8% | -51* | u | u | -16% | u | x | x | x | 2%
CCCCC1=CC2=C(c3ccco3)C(=O)C(C)(OC(=O)c3ccc(OC)cc3)C(=O)C2=CN1Cc1ccccc1 (configuration not stated) | -8% | 7%[12.4 µM] | -71* | -8% | u | -3%[12.4 µM] | -9% | x | x | x | -2%
O=C(Cn1cnc2sc(-c3ccccc3)cc2c1=O)NCc1ccccc1 | 0% | 18% | x | -11% | i | -12% | x | x | x | x | x
CN(C)c1ccc2nc3c(=O)[nH]c(=O)nc-3n(CC(O)C(O)C(O)CO)c2c1 (configuration not stated) | 45µM* | u | -29 | 3µM* | x | 3% | x | 22µM* | 287% | 22µM* | x | FEN1 inh-2=34*
CCCCC1=CC2=CC(=O)C(C)(OC(=O)C3CCCC3)C(=O)C2=CO1 (configuration not stated) | u | 1% | -73* | u | u | 0% | 79µM* | x | x | x | -9%
Cc1ccc(OCc2nnc(SC(C)C(=O)O)n2Cc2ccccc2)cc1 (configuration not stated) | 3% | 7% | -19 | 0% | -1% | 4% | x | x | x | x | x | RECQ1 conf=2%;ADP FP counter=6%
Nc1nc(Nc2cccc(Cl)c2)nc(NCc2ccco2)c1[N+](=O)[O-] | -8% | -1% | -54* | u | u | u | 79µM* | x | x | x | -2%
Cc1ccc(OCC(=O)Nc2ccc(N3CCN(C(=O)c4ccco4)CC3)cc2)cc1C | 0% | 7% | 3 | -11% | -10% | -10% | x | x | x | x | x
